Screens (PubChem BioAssay)
The sample as a whole holds a higher share of hits than the screen did.
nsP2pro inh: Primary qHTS for inhibitors of NSP2Pro chikungunya virus (CHIKV) | Polyprotein P1234 (Chikungunya virus (strain S27-African prototype)), Q8JUX6 | FRET peptide cleavage, nsP2pro, fluorescence 1 h | Potency, µM (doses to about 24.9 µM), usual class: inhibitors | 31,000 tested, 1.1% active; also: nearly all actives have a fitted effect of over 60% in size
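Enzyme 150 nM, substrate 2.5 uM (both final); Tris-HCl 10 mM pH 8.0 + 0.01% Tween 20; cpd up to 25 uM, 7 pts; 15 min preinc., 1 h RT; fluorescence ex 525/em 598.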
CHIKV nsP2 cell: Secondary cell base assay for inhibitors of NSP2Pro Chikungunya virus (CHIKV). shares compounds with nsP2pro inh. cell-based CHIKV nsP2 protease reporter assay. Potency, µM (titrated, usually from 51.1 µM), most hits filed as inhibitors. 450 tested, 10% active. AID 1964100, 2024; also: nearly all actives have a fitted effect of over 70% in size
CHIKV NSP2 FL: Selectivity profile for inhibitors of NSP2Pro chikungunya virus (CHIKV): Full length NSP2 enzyme counterscreen (CHIKV-NSP2); shares compounds with nsP2pro inh; Full-length CHIKV NSP2 protease enzymatic counterscreen; Potency, µM (titrated, usually from 50.7 µM), actives largely listed as inhibitors; 410 tested, 39% active; also: nearly all actives have a fitted effect of over 65% in size
Furin counter: Selectivity profile for inhibitors of NSP2Pro chikungunya virus (CHIKV): Human furin counterscreen; shares compounds with nsP2pro inh; Recombinant human furin enzymatic counterscreen, fluorogenic substrate; Potency, µM (highest dose often 50.6 µM), actives largely listed as inhibitors; 410 tested, 6% active
Target sequence (P09958 whole entry, looked up): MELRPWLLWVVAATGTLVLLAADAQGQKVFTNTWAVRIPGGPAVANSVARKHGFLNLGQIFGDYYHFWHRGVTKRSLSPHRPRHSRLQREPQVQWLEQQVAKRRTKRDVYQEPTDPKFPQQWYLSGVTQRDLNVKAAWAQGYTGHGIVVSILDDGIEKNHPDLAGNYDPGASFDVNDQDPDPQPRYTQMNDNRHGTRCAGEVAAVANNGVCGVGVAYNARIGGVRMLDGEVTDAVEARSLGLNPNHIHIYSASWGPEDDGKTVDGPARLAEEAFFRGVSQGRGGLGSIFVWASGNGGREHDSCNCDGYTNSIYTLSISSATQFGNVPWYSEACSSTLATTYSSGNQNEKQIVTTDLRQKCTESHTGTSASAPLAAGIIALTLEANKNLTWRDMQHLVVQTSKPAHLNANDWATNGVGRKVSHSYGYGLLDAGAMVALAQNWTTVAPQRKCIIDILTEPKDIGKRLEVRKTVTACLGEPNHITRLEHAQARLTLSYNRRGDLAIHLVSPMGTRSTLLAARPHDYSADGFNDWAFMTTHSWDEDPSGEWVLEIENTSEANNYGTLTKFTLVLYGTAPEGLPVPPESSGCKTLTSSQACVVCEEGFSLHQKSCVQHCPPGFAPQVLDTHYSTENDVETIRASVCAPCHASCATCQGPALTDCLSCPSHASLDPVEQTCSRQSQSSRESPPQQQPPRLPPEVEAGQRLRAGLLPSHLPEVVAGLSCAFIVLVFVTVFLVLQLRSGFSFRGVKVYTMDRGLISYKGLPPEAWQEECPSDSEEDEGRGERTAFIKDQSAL
NS23 peptide cs: Selectivity profile for inhibitors of NSP2Pro chikungunya virus (CHIKV): Endogenous NS2/3 peptide Counterscreen; 410 tested, 34% active; Potency, µM (titrated, usually from 51 µM), hits mostly inhibitors; AID 1964103, 2024; Purified CHIKV nsP2 protease, endogenous NS2/3 peptide cleavage; shares compounds with nsP2pro inh; also: nearly all actives have a fitted effect of over 55% in size
Papain counter: Selectivity profile for inhibitors of NSP2Pro chikungunya virus (CHIKV): Papain Counterscreen. Potency, µM (highest dose often 51 µM), usual class: inhibitors. shares compounds with nsP2pro inh. 410 tested, 5% active. purified papain protease activity, enzymatic inhibition
nsP2pro confirm: Confirmatory qHTS for inhibitors of NSP2Pro chikungunya virus (CHIKV); shares compounds with nsP2pro inh; CHIKV nsP2 protease enzymatic activity, qHTS; Potency, µM (highest dose often 25.5 µM), most hits filed as inhibitors; 410 tested, 43% active; AID 1964105, 2024; also: nearly all actives have a fitted effect of over 75% in size
HCV NS3 4A cs: Selectivity profile for inhibitors of NSP2Pro chikungunya virus (CHIKV): NS34A-HCV Counterscreen; shares compounds with nsP2pro inh; HCV NS3/4A protease biochemical counterscreen; Potency, µM (highest dose often 50.9 µM), most hits filed as inhibitors; 410 tested, 20% active; also: nearly all actives have a fitted effect of over 55% in size
Numbers stand for hits; . = inactive; ? = inconclusive; / = no result shown; [ ] = remark or other dose. Calls follow the shape of the full dose curve.

SMILES | nsP2pro inh | others
CCC1(C(=O)O)CCCN(Cc2ccccc2)C1 (stereo not drawn) | .
O=C(CSc1nnc(-c2cccc([S+](=O)([O-])N3CCCC3)c2)n1-c1ccccc1)Nc1ccc(Br)cc1 | .
COc1cc2c(cc1OC)-c1cc3ccc(OC)c(OC)c3c[n+]1CC2 | / | CHIKV nsP2 cell=.;CHIKV NSP2 FL=?;Furin counter=.;NS23 peptide cs=?;Papain counter=?;nsP2pro confirm=?;HCV NS3 4A cs=.
CCOc1ccc(-c2nc(CNC(=O)Nc3ccccc3)c(C)o2)cc1 | .
Cc1[nH]cnc1C[C@H]1CCc2c(C)c3ccccc3n2C1=O | ? | CHIKV nsP2 cell=.;CHIKV NSP2 FL=.;Furin counter=.;NS23 peptide cs=.;Papain counter=.;nsP2pro confirm=.;HCV NS3 4A cs=.
O=C(c1ccc(-c2cncnc2)cc1)N1CCC(N[S+](=O)([O-])c2cccc(C(F)(F)F)c2)CC1 | .
CCCc1cc(=O)c2ccccc2n1C | .
CC#CC(=O)N1CCCC(C(=O)Nc2ccc(-c3cccc(OC)c3)cc2)C1 (stereo not drawn) | .
C=CCN1C[C@H](C(=O)N(CCCN(C)C)C(=O)NCC)C[C@@H]2c3cccc4[nH]cc(c34)C[C@H]21 | ? | CHIKV nsP2 cell=.;CHIKV NSP2 FL=.;Furin counter=.;NS23 peptide cs=.;Papain counter=.;nsP2pro confirm=.;HCV NS3 4A cs=.
CC1CCN(c2cc(N3CCN(C)CC3)ccc2NC(=O)c2cc(C#N)c[nH]2)CC1 | .
CC(C)c1cc2c(c(O)c1O)[C@@]13CCCC(C)(C)C1[C@@H](O)[C@@H]2OC3=O (stereo partly drawn) | 6.1µM | CHIKV nsP2 cell=.;CHIKV NSP2 FL=?;Furin counter=.;NS23 peptide cs=?;Papain counter=.;nsP2pro confirm=6.21µM;HCV NS3 4A cs=.
C[C@H]1[C@@H]2[C@@H](O)C([C@H](C)C(=O)N3CCC(Cc4ccccc4)CC3)CC[C@@]2(C)CC[C@@H]1NC(=O)c1cnccn1 (stereo partly drawn) | .
O[C@@H]1C[C@@H](c2nc(-c3ccccn3)no2)N(Cc2cc3ccccc3o2)C1 | .
O=C(Nc1ccc(Cl)cc1)c1ccc2c(c1)N(Cc1ccccc1)CCS2 | .
CC(=O)OC1CC(O)C(C)(C)C2CC(OC(C)=O)C3(C)C(CCC4(C)C(c5ccoc5)C(=O)C5OC543)C12C (stereo not drawn) | .
O=C1CCCC2=C1C1(CCCC1)N=C(Nc1nc3ccccc3n1Cc1ccccc1)N2 | .
N#Cc1cnc(N[S+](=O)([O-])c2ccc(Nc3nc(-c4ccccc4)cs3)cc2)s1 | .
COCCCOc1ccnc(CS(=O)c2nc3ccccc3[nH]2)c1C (stereo not drawn) | .
Cc1nc(C2CCN(C(=O)Cc3ccccc3)CCN2C(=O)Cc2ccccc2)n[nH]1 (stereo not drawn) | ? | CHIKV nsP2 cell=.;CHIKV NSP2 FL=?;Furin counter=.;NS23 peptide cs=?;Papain counter=.;nsP2pro confirm=?;HCV NS3 4A cs=?
COC(=O)N[C@H](C(=O)N1CCC[C@H]1c1ncc(-c2ccc3c(c2)O[C@@H](c2ccccc2)n2c-3cc3cc(-c4cnc([C@@H]5CCCN5C(=O)[C@@H](NC(=O)OC)C(C)C)[nH]4)ccc32)[nH]1)C(C)C | .
O=C(Nc1ccc(Cl)cc1)C1CCCN(C(=O)c2cccc(-c3ccco3)c2)C1 (stereo not drawn) | 7µM | CHIKV nsP2 cell=?;CHIKV NSP2 FL=.;Furin counter=.;NS23 peptide cs=.;Papain counter=.;nsP2pro confirm=?;HCV NS3 4A cs=.
C[C@@H]1O[C@@H](OC2C(O[C@H]3[C@H](O[C@H]4CC[C@@]5(C)C(CC[C@]6(C)C5CC=C5C7CC(C)(C)CC(O)[C@]7(C)CC[C@]56C)C4(C)C)O[C@H](C(=O)O)[C@@H](O)[C@@H]3O)OC(CO)C(O)C2O)[C@H](O)[C@H](O)[C@H]1O (stereo partly drawn) | .[5.1 µM]
Cc1cccc(Nc2ccccc2C(=O)O)c1C | .
O=C1Nc2ccccc2CC12CCN2Cc1ccc(OC(F)(F)F)cc1 (stereo not drawn) | .
COC(=O)C1=COC(OC2OC(CO)C(O)C(O)C2O)C2C(C)CC(=O)C12O (stereo not drawn) | .
SMILES | nsP2pro inh | others
COc1ccc(-c2csc(NC(=O)[C@H]3CCCCN3S(=O)(=O)c3ccc(C)cc3)n2)cc1 | .
Cc1cc(NC(=O)C2CCN(c3cc(C(F)(F)F)ncn3)CC2)ccc1Br | .
Cc1cccc2c1NC(=O)/C2=C/c1cc(Cl)c(O)c(Cl)c1 | .
O=C(CSc1nnc(-c2cccc(S(=O)(=O)N3CCCC3)c2)n1-c1ccccc1)Nc1ccc(F)cc1 | .
CC(C)(C)CC(=O)N1CC[C@@H](CC(=O)O)[C@@H](CCN2CCN(c3ccccn3)CC2)C1 | .
[Hg+][c]1ccccc1 | 0.56µM | CHIKV nsP2 cell=?;CHIKV NSP2 FL=1µM;Furin counter=1µM;NS23 peptide cs=3.7µM;Papain counter=.;nsP2pro confirm=0.28µM;HCV NS3 4A cs=0.23µM
CCC(CC)c1cc([C@H]2CN3CC[C@H]2C[C@@H]3CNC2CCN(C)CC2)nc(-c2ccncc2)n1 | .
COC(=O)c1c(NC(=O)CCCOc2ccccc2C)sc2c1CCC(C)C2 (stereo not drawn) | .
O=C(Cc1ccccc1)Nc1sc2c(c1C(=O)Nc1ccc(Cl)cc1)CCCC2 | ? | CHIKV nsP2 cell=?;CHIKV NSP2 FL=.;Furin counter=.;NS23 peptide cs=6.51µM;Papain counter=.;nsP2pro confirm=4µM;HCV NS3 4A cs=.
O=C(NC[C@H](O)CN1CCc2ccccc2C1)c1cc(NC2COC2)ncn1 | .
COC(=O)c1c(NC(=O)CCCOc2cccc(C)c2)sc2c1CCC2 | .
COc1ccc(NC(=O)c2cc3c(s2)CN(C2CCCC2)C3)c(OC)c1 | .
O=C1CC(c2ccccc2)N(C(=O)CNC(=O)c2n[nH]c3ccccc23)CCCCCCN1 (stereo not drawn) | .
C=CCN1CCN(C(=O)[C@@H]2Cc3c[nH]c4cccc(c34)[C@H](CC(C)C)N2)CC1 | .
O=C(OCC#CCSc1nnc(-c2ccc(F)cc2)o1)c1ccc(F)cc1 | .
Cc1ccc(-c2csc3ncnc(Sc4nnnn4C)c23)cc1 | .
Cc1cc(OCc2nc(-c3ccccc3Cl)cs2)ccc1OCC(=O)O | .
Cc1ccccc1OC1(C(=O)O)CCN(Cc2ccc(CO)o2)CC1 | .
CNC(=O)c1cc(C2CC2)nc2onc(C3CCCN3C(C)=O)c12 (stereo not drawn) | .
